Rows were chosen to be rich in hits. Some 7.3% of all compounds tested hit in one or more screens of this group.
FLuc counter = qHTS profiling assay for firefly luciferase inhibitor/activator using purifed enzyme and Km concentrations of substrates (counterscreen for miR-21 project); purified FLuc, Km substrates, luminescence inhibition; AID 588342, 2011; Luciferin 4-monooxygenase (Photinus pyralis), P08659; actives 6.9% (n = 360,000); Potency, µM (highest dose often 57.5 µM), most hits filed as inhibitors; further: nearly all actives have a fitted effect of over 55% in size
Target sequence (P08659 whole entry, looked up): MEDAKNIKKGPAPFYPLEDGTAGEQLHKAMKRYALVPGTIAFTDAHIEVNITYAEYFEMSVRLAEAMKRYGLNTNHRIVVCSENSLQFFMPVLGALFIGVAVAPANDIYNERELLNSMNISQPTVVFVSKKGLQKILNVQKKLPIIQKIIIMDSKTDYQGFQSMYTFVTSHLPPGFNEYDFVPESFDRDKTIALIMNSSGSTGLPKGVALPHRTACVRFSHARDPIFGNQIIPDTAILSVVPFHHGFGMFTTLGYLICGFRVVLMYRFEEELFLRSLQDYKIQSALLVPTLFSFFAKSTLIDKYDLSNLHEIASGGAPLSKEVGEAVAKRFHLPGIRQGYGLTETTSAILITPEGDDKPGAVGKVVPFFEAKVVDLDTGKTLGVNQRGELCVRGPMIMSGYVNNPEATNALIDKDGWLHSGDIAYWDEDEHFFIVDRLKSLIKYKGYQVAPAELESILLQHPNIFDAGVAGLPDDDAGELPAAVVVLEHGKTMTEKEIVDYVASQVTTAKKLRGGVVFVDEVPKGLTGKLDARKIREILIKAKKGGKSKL
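Purified P. pyralis luciferase (10nM final) with 10uM D-luciferin and 10uM ATP (Km levels) in 50mM Tris acetate pH 7.5, 10mM Mg acetate, 0.01% Tween-20, 0.05% BSA; qHTS 6-point titration, ~60 µM downward; luminescence read.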
Luc counter = Counterscreen for Luciferase (Kinase-Glo TM) Inhibition; Luciferin 4-monooxygenase (Photuris pensylvanica), Q27757; Kinase-Glo luciferase, ATP luminescence, 8 min; Potency, µM (top dose mostly 38.3 µM), usual class: inhibitors; actives 0.28% (n = 200,000); AID 1379, 2008; further: nearly all actives have a fitted effect of over 60% in size
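Kinase-Glo luciferase light output from ATP and luciferin was measured with 10 uM ATP, within the enzyme's linear range. Buffer: 50 mM imidazole pH 7.2, 50 mM KCl, 7 mM MgCl2, 0.01% Tween 20, 0.05% BSA; luminescence read after 8 min at ambient temperature.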
Rab9 promoter act = qHTS Assay for Rab9 Promoter Activators. actives 2.8% (n = 320,000). Huh7 Rab9 promoter-luciferase reporter, luminescence, 24 h. AID 485297, 2010. Potency, µM (titrated, usually from 9.22 µM), hits mostly activators; further: nearly all actives have a fitted effect of over 60% in size
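Cell-based reporter: Huh7 stable for Rab9 promoter-driven luciferase, plated in reduced-serum medium with 10% FBS at 1500 cells/well, compound-treated 24 h at 37 °C, luminescence read after 10 min reagent.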
NPC1 promoter act = qHTS Assay for NPC1 Promoter Activators. actives 2.4% (n = 320,000). Huh7 NPC1 promoter luciferase reporter, 24 h. Potency, µM (top dose mostly 9.22 µM), most hits filed as activators; further: nearly all actives have a fitted effect of over 60% in size
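Stably transfected Huh7 (NPC1 promoter→luciferase), 1500 cells/well in Opti-MEM + 10% FBS, 2 h settle, then compound 24 h at 37 °C. Luminescence after 10 min with Amplite reagent.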
SMN2 splice up = qHTS Assay for Enhancers of SMN2 Splice Variant Expression; actives 2.8% (n = 210,000); AID 1458, 2008; Potency, µM (titrated, usually from 46.1 µM), most hits filed as activators; HEK293 SMN2-luciferase splicing reporter, luminescence, 30-36 h; further: nearly all actives have a fitted effect of over 55% in size
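HEK293 cells carry an SMN2 […]–luciferase reporter in which exon 7 inclusion puts luciferase in frame. Cells were plated 10-12 h before compound addition, then incubated 30-36 h at 37C. ONE-Glo luminescence was read; sodium butyrate at 4.5 mM final served as control.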
A number is an active result; – = inactive; ? = inconclusive; · = no result given; [ ] = another dose, or the depositor's remark. The call rests on the fitted dose curve; in most records, active means well fitted curve in the direction sought with a large enough effect; inconclusive means small, poorly fitted or top-dose-only effect, or another doubt; inactive means no such curve, though single readings can be large; an effect the other way counts as inactive or inconclusive.

SMILES | FLuc counter | Luc counter | Rab9 promoter act | NPC1 promoter act | SMN2 splice up
CCn1c(=O)cc(OCC(=O)NCc2ccc(F)cc2Cl)c2ccccc21 | – | · | · | · | –
COc1ccc(CCNC(=O)c2c(C)oc3ncn(CC(C)C)c(=O)c23)cc1OC | – | · | · | · | ·
Cc1ccc(Cl)cc1-c1ccc(C=Nc2ccc(N3CCOCC3)cc2)o1 | – | – | – | – | –
CCc1ccccc1NC(=O)c1cc2nc(-c3ccc(Br)cc3)cc(C(F)(F)F)n2n1 | – | · | · | · | ·
COc1cccc(Nc2nc(-c3ccc(O)cc3)cs2)c1 | 15µM | – | – | ? | –
CCc1cnc2c(c1SCC(=O)NCc1ccc(F)cc1)c(=O)n(C)c(=O)n2C | – | · | · | · | ·
C(=N/Nc1nnc2c(n1)[nH]c1ccccc12)/c1cccnc1 | · | –[7.66 µM] | · | · | ?
Cc1ccc(C)c(CN2CCCN(CC(=O)Nc3ccc(C)c(C)c3)S2(=O)=O)c1 | – | · | · | · | ·
Clc1ccc(-c2nnc(-c3ccccc3Cl)o2)cc1 | 1.2µM | · | 0.45µM | 0.63µM | ·
N#C/C(=C/Nc1ccccc1)c1ccsc1 | ? | – | · | · | –
O=C(O)[C@H]1CC=CC[C@@H]1C(=O)Nc1cccc(O)c1 | · | –[7.66 µM] | · | · | –[9.22 µM]
CC(C)NC(=O)C1CCN(C2CCN(C(=O)c3cc4c(s3)CCCCC4)CC2)CC1 | – | – | – | – | –
Cc1ccc(/C=C2\SC(N3CCCC3)=NC2=O)cc1 | ? | – | – | – | –
CN(C)c1ccc(CNc2ccc3c(c2)ncn3C)cc1 | ? | – | – | – | –
Cc1cccc(-n2ncc3c(NCc4cccnc4)ncnc32)c1 | 8.49µM | · | 2.51µM | 3.98µM | ·
CS(=O)(=O)N1CCc2cc(C(=O)NCCc3ccccc3)ccc21 | ? | · | · | · | 13µM
COc1ccc(NC(=O)c2cc(C)on2)cc1 | 21µM | – | 2.8µM | 2.8µM | 11µM
CC1CCN(c2nc3ccc(C(=O)NCCCN4CCCCC4)cc3s2)CC1 | ? | · | – | ? | ·
O=C1c2ccccc2NC(c2ccco2)N1/N=C/c1ccco1 (stereo not drawn) | – | – | ? | – | ?
CC(C)C(=O)NC(=S)Nc1sc2c(c1C(N)=O)CCCC2 | 9.5µM | – | ? | ? | ?
CN(C)/C=C/C(=O)/C=C/c1ccc(Cl)cc1Cl | 12µM | – | 1µM | 2.2µM | 20µM
COc1cc(/C=N/N=C(\N)c2nonc2N)cc(OC)c1O | 9.5µM | · | – | – | ·
O=C(NN1CCCCC1)c1cccc(COc2ccc(Cl)cc2)c1 | 4.8µM | – | 3.5µM | ? | 14µM
FC(F)(F)c1ccccc1-n1c(-c2cnccn2)n[nH]c1=S | 17µM | · | – | – | ·
c1ccc2[nH]c(-c3ccnc4ccccc34)nc2c1 | 24µM | – | 3.5µM | ? | ?
SMILES | FLuc counter | Luc counter | Rab9 promoter act | NPC1 promoter act | SMN2 splice up
Cc1cc(N2CCOCC2)nc2ccc(NC(=S)N3CCCCC3C)cc12 (stereo not drawn) | ? | – | – | – | –
O=c1c(-c2ccccc2)c[nH]n1-c1cccc([N+](=O)[O-])c1 | 15.1µM | – | ? | ? | ·
Nc1ncnc2c1ncn2C1OC(COP(=O)(O)O)C(O)C1O (stereo not drawn) | – | 2µM | – | – | ?
COc1ccccc1C(=O)Nc1nnc(SCc2cc(=O)c3ccccc3[nH]2)s1 | – | · | · | · | ·
Cc1onc(-c2ccccc2)c1C(=O)N/N=C/c1cn(C)c2ccccc12 | – | – | – | – | –
CCN(CC)CCn1c(-c2ccccc2)nc2c(NCCOC)nc(C)nc21 | · | – | · | · | –
COc1cccc(Cn2cccc(NC(=O)NCc3ccccc3)c2=O)c1 | 21.3µM | · | – | – | ·
Cc1ccnc(NC(=O)/C=C/c2cccs2)c1 | 3µM | – | 0.63µM | 0.63µM | 4µM
COC(=O)c1sc(-c2ccc(C(C)(C)C)cc2)cc1NC(=O)COCC(=O)O | 3.8µM | · | – | – | ·
Cc1c(C(=O)Nc2ccccc2)csc1-c1ccccc1 | 0.21µM | – | 0.71µM | 1.1µM | 13µM
Cc1ccnc(NC(=S)NC(=O)/C=C/c2ccco2)c1 | 7.57µM | – | ? | ? | ?
Cc1ccc(N2CC(NC(=O)/C=C\c3ccc4c(c3)OCO4)CC2=O)cc1 (stereo not drawn) | – | · | · | · | ·
Cc1cc(C(=O)N/N=C2\CC(=O)c3ccccc32)c(C)n1-c1ccc(F)cc1 | 8.5µM | · | ? | – | ·
COc1cccc(/C=C2\SC(=O)N(CC(=O)NCCCn3ccnc3)C2=O)c1 | 24µM | · | – | – | ·
CC1=NN(c2ccc(Br)cc2)C(=O)/C1=C/c1cccs1 | 7.57µM | – | – | – | –
CCCCOc1ccc(Cn2c(=O)sc3ccccc32)cc1OC | – | · | · | · | –
COc1ccc(C(=O)Nc2nc3ccccc3[nH]2)cc1 | 0.19µM | · | ? | 0.11µM | ·
O=C(Nc1ccc(Cl)cc1)Nc1ccccc1CC[N+](=O)[O-] | ? | – | – | – | ?
CC(=O)Cc1nsc(NC(=O)c2ccc(Br)o2)n1 | ? | – | – | – | ?
O=C(O)c1cccc(S(=O)(=O)Nc2ccc(OCc3ccccc3)cc2)c1 | – | · | – | – | ·
COc1ccc(-c2cc(C(=O)N(C)CCc3ccc(OC)c(OC)c3)c3ccccc3n2)cc1 | – | · | – | – | ·
Oc1ccc(NCc2ccc(OCc3ccccc3)cc2)cc1 | 27µM | · | – | – | –
COc1ccc(C(=O)Nc2cccc(C(=O)N3CCCCC3)c2)cc1 | 15.1µM | · | – | – | ·
O=C(C1COc2ccccc2O1)N(Cc1cccnc1)c1nc2ccc(Cl)cc2s1 (stereo not drawn) | – | · | · | · | ·
N#CC1=C2SCN(c3ccccc3)CN2C(=O)CC1c1ccccc1Cl (stereo not drawn) | ? | – | – | – | –
SMILES | FLuc counter | Luc counter | Rab9 promoter act | NPC1 promoter act | SMN2 splice up
NC(=O)c1c(NC(=O)c2ccncc2)sc2c1CCCC2 | 11µM | – | ? | ? | –
Cc1cc(C(=O)COc2ccccc2[N+](=O)[O-])c(C)n1C1CC1 | ? | – | ? | – | ?
COc1ccc(-n2nc3c(N4CCCC(C(=O)NCc5ccc(C)cc5)C4)nnc(C)c3c2C)cc1 (stereo not drawn) | – | · | · | · | ·
COc1ccc(OC)c(C2c3c(oc4ccc(C)cc4c3=O)C(=O)N2CCCN(C)C)c1 (stereo not drawn) | – | · | · | · | ·
CC(=O)C1=C(O)C(=O)N(c2ccc(Br)cn2)C1c1ccc(Br)cc1 (stereo not drawn) | – | · | – | – | ·
Cc1ccsc1/C=N/Nc1nc(=O)[nH]nc1C | ? | 4.5µM | 2.8µM | ? | 18µM
Cc1ccc(NC(=O)CCS(=O)(=O)c2ccc3nc(C)sc3c2)cc1 | – | · | – | – | ·
COC(=O)C1=C(c2ccccc2)c2ccccc2S(=O)(=O)N1CC(=O)Nc1ccc(OC)cc1OC | – | · | · | · | –
O=C(Nc1cccc(Cl)c1)c1c(NC(=O)C(F)(F)F)sc2c1CCCC2 | 17µM | · | · | · | –
Cc1ccc(Nc2nc(N)nc(CSc3nncn3C)n2)cc1 | 13µM | – | 2.8µM | 3.2µM | 18µM
O=C(CCCOc1ccccc1)N1CCN(c2ccccn2)CC1 | 6.75µM | – | 0.891µM | 1.26µM | 14.1µM
CCc1ccc(-n2c(C)nnc2SCc2nc(-c3ccc(OC)cc3)no2)cc1 | – | · | · | · | –
O=C(OCC(=O)N1CCCCCC1)c1ccc(F)cc1F | 13µM | · | 3.5µM | – | ·
O=C1CCN(Cc2ccccc2)CCN1CCOc1ccccc1 | 24µM | · | 3.5µM | ? | ·

Compound activity from PubChem BioAssay.
